Measured values reported in PubChem BioAssay AID488969 (Vanderbilt High Throughput Screening Facility, 2010).
The full ranking holds about 110,000 compounds; the median of “z-score” is about -0.1, and the highest 2% start at about 2. The sample as a whole holds a higher share of the highest values than the screen did. Active and inactive are the calls of the source.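 Rule for the calls: active = z-score in the third read window above 3 or below -3; inactive = the rest.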

target: Metabotropic glutamate receptor 8 (Rattus norvegicus) (UniProt P70579); assay: mGluR8 Gi/Go-coupled signaling modulation – cell-based, rat, thallium flux, HTS, primary screen (AID 488969); conditions: HEK293 rat mGluR8, GIRK (G protein-gated inwardly rectifying potassium channel) thallium flux, FluoZin2; at 10 µM; stronger effect = higher value; submaximal glutamate (EC20) added with thallium
Sequence (P70579 whole entry, looked up): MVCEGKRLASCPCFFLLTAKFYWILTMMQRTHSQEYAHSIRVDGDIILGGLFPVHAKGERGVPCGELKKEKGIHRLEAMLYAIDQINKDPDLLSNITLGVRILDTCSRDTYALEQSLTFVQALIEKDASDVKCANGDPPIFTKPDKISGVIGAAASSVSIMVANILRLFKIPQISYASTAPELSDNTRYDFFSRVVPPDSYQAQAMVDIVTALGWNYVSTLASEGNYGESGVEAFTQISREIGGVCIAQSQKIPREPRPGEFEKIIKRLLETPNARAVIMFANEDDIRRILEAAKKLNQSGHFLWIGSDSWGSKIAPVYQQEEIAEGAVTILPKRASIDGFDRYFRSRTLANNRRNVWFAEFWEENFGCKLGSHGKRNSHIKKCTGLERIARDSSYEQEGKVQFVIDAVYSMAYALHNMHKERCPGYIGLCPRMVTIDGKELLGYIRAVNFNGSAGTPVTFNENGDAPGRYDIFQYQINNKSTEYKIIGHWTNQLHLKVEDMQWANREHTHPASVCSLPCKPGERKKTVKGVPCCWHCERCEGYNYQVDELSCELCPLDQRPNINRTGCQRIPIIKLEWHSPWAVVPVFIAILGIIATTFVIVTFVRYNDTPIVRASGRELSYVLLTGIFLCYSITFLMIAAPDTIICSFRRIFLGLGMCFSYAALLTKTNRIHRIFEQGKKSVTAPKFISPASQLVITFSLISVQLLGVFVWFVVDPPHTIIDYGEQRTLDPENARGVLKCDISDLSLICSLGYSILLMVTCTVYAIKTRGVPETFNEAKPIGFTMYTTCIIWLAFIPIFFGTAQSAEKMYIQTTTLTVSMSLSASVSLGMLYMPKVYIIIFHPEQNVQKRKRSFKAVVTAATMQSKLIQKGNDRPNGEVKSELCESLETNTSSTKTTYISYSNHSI

Question: With `O=C(c1ccc([N+](=O)[O-])cc1)N(Cc1ccc(Cl)cc1)N1C(=O)CCCC1=O` as the compound, how does the z-score read?
Answer: -0.682

Question: Which z-score does the source give for `COc1ccc(OC)c(C2C3=C(CCCC3=O)NC3=C2C(=O)CCC3)c1` here?
Answer: -0.586

Question: Which z-score does the source give for `CCN1CCN(C(=O)CN2C(=O)c3cccc4cccc2c34)CC1` here?
Answer: -0.191

Question: How did the z-score turn out when `Cc1ccn2c(C(=O)N/N=C/c3ccc(CNC(=O)C(=O)Nc4ccc(C)c(C)c4)o3)c(C)nc2c1` was run?
Answer: 0.623

Question: For `CCC(NC(=O)NC1=NCCS1)(C(F)(F)F)C(F)(F)F`, which z-score is on record?
Answer: 0.399

Question: Which z-score does the source give for `O=C(CSC1=Nc2ccccc2C2=NC(CC(=O)NCc3ccco3)C(=O)N12)NCC1CCCO1` (stereo unspecified) here?
Answer: -0.919

Question: With `CN(Cc1ccccc1)c1nc2c(c(=O)[nH]c(=O)n2C)n1CCSc1ncccn1` as the compound, how does the z-score read?
Answer: 0.672

Question: Which z-score does the source give for `O=C(Nc1ccccc1)c1sc(Cl)nc1-c1ccccc1` here?
Answer: -0.405

Question: `O=C(NCc1ccccn1)c1cc(-c2ccc(-c3ccccc3)cc2)nc2ccccc12` was tested. Which z-score did it give?
Answer: -0.368

Question: For `CN=c1scc(C)n1/N=C/c1ccc(O)cc1O`, which z-score is on record?
Answer: 0.0453

Question: `CC(Oc1ccc2ccccc2c1)C(=O)NNC(=S)NC(=O)c1ccco1` (stereo unspecified) was tested. Which z-score did it give?
Answer: 4.46 (active)

Question: With `Oc1oc(-c2cccc3ccccc23)nc1/C=N/c1nccs1` as the compound, how does the z-score read?
Answer: 7.77 (active)

Question: Which z-score does the source give for `CCOC(=O)C(CC)n1cnc2c(nnn2-c2ccc(OC)cc2)c1=O` (stereo unspecified) here?
Answer: 4.43 (active)

Question: How did the z-score turn out when `Cc1ccc2nc(NC(=O)CSc3nc4ccccc4o3)sc2c1` was run?
Answer: 0.182

Question: With `COc1ccc(CNC(=O)CSc2ccc(Br)cc2)cc1OC` as the compound, how does the z-score read?
Answer: 0.192

Question: `CCCCC(=O)Nc1ccc(C(=O)NNC(=O)CCCOc2ccc(Cl)cc2Cl)cc1` was tested. Which z-score did it give?
Answer: -0.184

Question: How did the z-score turn out when `CCc1cccc(NC(=O)CN(c2ccc(OC)cc2)S(=O)(=O)c2c(C)n[nH]c2C)c1` was run?
Answer: 0.317

Question: Which z-score does the source give for `Cc1ccc(C(=O)NNC(=O)c2cccnc2SCc2cccc([N+](=O)[O-])c2)cc1` here?
Answer: -0.0883

Question: With `O=C(O)c1ccc(CNCc2c(Cl)cccc2Cl)cc1` as the compound, how does the z-score read?
Answer: 0.0291

Question: For `Cc1c(NC(=O)CSc2ccccc2C(=O)Nc2cccnc2)c(=O)n(-c2ccccc2)n1C`, which z-score is on record?
Answer: 2.06

Question: Which z-score does the source give for `CC(=O)Nc1ccc(S(=O)(=O)NCC(C)NS(=O)(=O)c2ccc(NC(C)=O)cc2)cc1` (stereo unspecified) here?
Answer: 0.018

Question: With `C/C(=N\O)C(C)NC(=O)c1ccccc1` (stereo unspecified) as the compound, how does the z-score read?
Answer: 3.54 (active)

Question: `CCOC(=O)C(NC(=O)CC)(N1CCc2ccccc2C1)C(F)(F)F` (stereo unspecified) was tested. Which z-score did it give?
Answer: -0.138

Question: Which z-score does the source give for `CN1CCN(CC(O)COCc2ccc3c(c2)OCO3)CC1` (stereo unspecified) here?
Answer: 0.1

Question: `Cc1ccc2oc(-c3ccc(C)c(NC(=S)NC(=O)c4cccs4)c3)nc2c1` was tested. Which z-score did it give?
Answer: 0.703

Question: How did the z-score turn out when `O=C(Nc1nccs1)C1CCCN1S(=O)(=O)c1ccc(Cl)cc1` (stereo unspecified) was run?
Answer: 0.437

Question: For `O=S(=O)(c1ccc(Cl)c(F)c1)N1CCC(c2nc(-c3ccncc3)no2)CC1`, which z-score is on record?
Answer: 8.06 (active)

Question: With `S=C(NCC1CCCCC1)Nc1ccc(Oc2ccccc2)cc1` as the compound, how does the z-score read?
Answer: 0.317

Question: With `CCOC(=O)Cc1csc(NC(=S)NC(=O)CC(C)C)n1` as the compound, how does the z-score read?
Answer: 1.27

Question: Which z-score does the source give for `CCCCCn1c(=N)n(CC(O)COc2ccccc2OC)c2ccccc21` (stereo unspecified) here?
Answer: -1.11

Question: Which z-score does the source give for `CCNC(=O)NC(=O)C(C)Sc1nc2cc(C(=O)OC)ccc2c(=O)n1-c1ccccc1` (stereo unspecified) here?
Answer: 0.204
